Results: PubChem BioAssay (NCATS)
Results filed as inconclusive are left out. The source made the active and inactive calls. Calls follow the shape of the dose curve; as a rule, active = well fitted inhibition curve with a large enough effect; inconclusive = small, poorly fitted or top-dose-only effect; inactive = flat fitted curve, though single readings scatter. Where a SMILES comes first, the peptide text is derived from it. The star is where a group is joined. AFC = O=c1cc(C(F)(F)F)c2ccc(N*)cc2o1

How the values were obtained:
Test in all cases: Cytotoxic Profiling of Annotated Libraries Using Quantitative High-Throughput Screening (AID 1296008); also: nearly all actives have a fitted effect of over 60% in size
Conditions in all cases: Five cell lines viability, CellTiter-Glo ATP luminescence, 48-72 h; max response: hits give low values
[1] = tested on: HEK293
Procedure, shortened: (§1)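 Cytotoxicity was measured as CellTiter-Glo ATP luminescence, read after 10 min at room temperature. Compound treatment of the cells lasted 48 or 72 hr at 37 degrees Celsius in a qHTS format.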

[2] = tested on: HaCat
Procedure, shortened: as §1

[3] = tested on: KB-3-1
Procedure, shortened: as §1

[4] = tested on: NIH3T3
Procedure, shortened: as §1
% is scaled to controls: 0 for no effect and ±100 for the full control effect; potency is read from the fitted curve at half-maximal effect.

C=C1CCC2C(C)(C(=O)O)CCCC2(C)C1CCC(C)CC(=O)O (stereo not given)
inactive: max response [1] -0.0508% | max response [2] 3.35% | max response [3] -0.708% | max response [4] -9.77%

CC1=C(COC2OC(CO)C(O)C(O)C2O)C(C(CO)C(=O)O)CC1 (stereo not given)
inactive: max response [1] -0.67% | max response [2] -4.43% | max response [3] 9.18% | max response [4] -0.514%

CC12CCC(OC3OC(CO)C(O)C(OC4OC(CO)C(O)C(O)C4O)C3O)CC1CCC1C2CCC2(C)/C(=C3/COC(=O)C3)CCC12O (stereo not given)
inactive: max response [1] -1.14% | max response [2] -0.083% | max response [3] -0.791% | max response [4] 4.18%

COc1c2c(c(C)c3c1C(=O)OC3)O[C@@]1(C)CCC3(C(C)(C)O)OC(=O)CC[C@]3(C)[C@H]1C2 (stereo not given in full)
inactive: max response [1] -0.697% | max response [2] -17.1% | outcome [3] | max response [4] -21.1%

CC(C)=CCC(O)/C(C)=C/CO[C@@H]1O[C@H](CO)[C@@H](O)[C@H](O)[C@H]1O (stereo not given in full)
inactive: max response [1] -0.719% | max response [2] -6.63% | outcome [3] | max response [4] 0.203%

CC(C)CC1NC(=O)C(C)NC(=O)C(CC(C)C)OC(=O)CCCNC1=O (stereo not given)
inactive: max response [1] -5.55% | max response [2] -8.69% | outcome [3] | max response [4] -22.2%

CC(=O)O[C@@H]1[C@@H](O)[C@H](C)O[C@@H](O[C@H]2[C@@H]3C=CO[C@@H](O[C@@H]4O[C@H](CO)[C@@H](O)[C@H](O)[C@H]4O)[C@@H]3[C@@]3(CO)O[C@@H]23)[C@@H]1OC(=O)/C=C/c1ccccc1
inactive: max response [1] 2% | max response [2] -6.78% | max response [3] -1.35% | max response [4] -1.99%

CC(C)[C@@H]1C(=O)N(S(C)(=O)=O)[C@@H]2CCN(C(=O)/C=C/CN3CCCCC3)[C@H]21
inactive: max response [1] -1.35% | max response [2] -0.855% | max response [3] 5.42% | max response [4] 1.85%

CC1=C(C)C(=O)OC(C(C)C2CCC3C4C5OC5C5(O)CC(OC6OC(CO)C(OC7OC(C)C(O)C(O)C7O)C(O)C6O)CC(O)C5(C)C4CCC23C)C1 (stereo not given)
inactive: max response [1] -0.932% | max response [2] 4.81% | outcome [3] | max response [4] 3.69%

CC1CC(C(O)C(C)(C)O)OC2CC3(C)C4(C)CCC5C(C)(C)C(=O)CCC5(C)C4CCC3(O)C12O (stereo not given)
inactive: max response [1] -2.59% | max response [2] 3.58% | outcome [3] | max response [4] 2.04%

CC[C@H](C)[C@H](NC(=O)[C@H]([C@@H](C)CC)N(C)C(C)=O)C(=O)N[C@H](C(=O)N[C@@H](CC(C)C)C(=O)[C@@]1(C)CO1)[C@@H](C)O
active: Potency [1] 0.0092 µM | Potency [2] 0.0366 µM | Potency [3] 0.0326 µM | Potency [4] 0.058 µM

C=C[C@H]1[C@H](O[C@@H]2O[C@H](CO)[C@@H](O)[C@H](O)[C@H]2O)OC=C(C(=O)OC)[C@H]1C[C@@H]1c2cc(O)c(O)cc2CCN1C(C)=O
inactive: max response [1] 2.33% | max response [2] 3.48% | max response [3] -1.92% | max response [4] -10.7%

C=C1C(=O)O[C@@H]2C[C@H](C)[C@@]3(O)C=C(C(C)=O)[C@]4(CC3C[C@H]12)C(=O)O[C@H]1C[C@@H](C)C(CCC(C)=O)=CC[C@H]14 (stereo not given in full)
inactive: max response [1] -5.38% | max response [2] -0.117% | outcome [3] | max response [4] -0.126%

C[C@@H]1C(=O)O[C@H]2C[C@]34[C@H]5C[C@@H](C(C)(C)C)[C@]36[C@@H](OC(=O)[C@H]6O)O[C@]4(C(=O)O5)[C@]21O
inactive: max response [1] -44.8% | max response [2] 3.22% | max response [3] -3.28% | max response [4] 3.92%

CC(O)/C=C/C1C(C)C(O[C@@H]2O[C@H](CO)[C@@H](O)[C@H](O)[C@H]2O)C(O)CC1(C)C (stereo not given in full)
inactive: max response [1] -16.1% | max response [2] 1.9% | max response [3] 3.1% | max response [4] 0.539%

CC/C=C\CCO[C@@H]1O[C@H](CO)[C@@H](O)[C@H](O)[C@H]1O
inactive: max response [1] 0.0515% | max response [2] -6.57% | max response [3] 3.45% | max response [4] -7.98%

O=C(NCc1ccc(F)cc1)C(=O)c1c[nH]c2ccccc12
inactive: max response [1] -9.93% | max response [2] -19.7% | max response [3] -9.55% | max response [4] -16.4%

CC(O)(CC(=O)O)CC(=O)OCc1ccc(O[C@@H]2O[C@H](CO)[C@@H](O)[C@H](O)[C@H]2O)cc1 (stereo not given in full)
inactive: max response [1] -1.35% | max response [2] 1.6% | outcome [3] | max response [4] -5.49%

C=C(C)C1CC[C@]2(C(=O)O)CC[C@]3(C(=O)O)[C@H](CCC4[C@@]5(C)CC[C@H](O)C(C)(C)C5CC[C@]43C)C12 (stereo not given in full)
inactive: max response [1] -5.51% | max response [2] -4.71% | max response [3] -4.13% | max response [4] -12.2%

CC(=O)N[C@@H](Cc1c[nH]c2ccccc12)C(=O)N[C@@H](CCC(=O)O)C(=O)N[C@@H](Cc1cnc[nH]1)C(=O)N[C@@H](CC(=O)O)C(=O)Nc1ccc2c(C(F)(F)F)cc(=O)oc2c1 (Ac-WEHD-{AFC})
inactive: max response [1] -1.72% | max response [2] -11.3% | outcome [3] | max response [4] 0.286%

C=CC1(C)C=C2C(=O)OC(=O)C3=C(CCCC3(C)C)C2(O)CC1 (stereo not given)
inactive: max response [1] -14.3% | max response [2] 1.65% | max response [3] 7.97% | max response [4] 0.193%

CN=C(N)NCCCCC/C=C(/C)CC(C)C1OC(=O)C(C)C(O)/C=C/C(C)C(O)CC(O)C(C)C(O)CCC(C)C(O)CC2(O)OC(CC(OC(=O)CC(=O)O)CC(O)CC(O)C(C)C(O)/C(C)=C/CCC1C)CC(O)C2O (stereo not given)
inactive: max response [1] -1.07% | max response [2] -0.878% | max response [3] 1.79% | max response [4] 1.75%

CCCOc1ccc(-c2nc(OC)c3ccccc3n2)cc1
inactive: max response [1] 4.19% | max response [2] -0.801% | outcome [3] | max response [4] 1.75%

CC1OC(OC2CCC3(C)C(CCC4(C)C3CC=C3C5CC(C)(C)CCC5(C(=O)OC5OC(CO)C(O)C(O)C5O)CCC34C(=O)O)C2(C)C)C(O)C(O)C1O (stereo not given)
inactive: max response [1] -0.856% | max response [2] -11.4% | max response [3] 4.21% | max response [4] -6.15%

COc1cccc(C(=O)N2CCN(C(=O)COc3cccc(C)c3)CC2)c1OC
inactive: max response [1] -16.5% | max response [2] -1.12% | max response [3] -10.9% | max response [4] -5.08%

Cc1ccc(F)cc1C(=O)Nc1ccc(C(=O)N2Cc3cccn3Cc3ccccc32)c(Cl)c1
inactive: max response [2] -26.5% | max response [3] -16% | max response [4] -21.1%
active: Potency [1] 9.2 µM

O=S(=O)(c1ccc(S(=O)(=O)n2cnc3ccccc32)cc1)N1CCCCCC1
inactive: max response [1] -10.3% | max response [2] -9.6% | max response [3] 6.01% | max response [4] -4.79%

CC1(C(=O)O)CCCC2(C)C3CCC4CC3(CCC12)CC4=O (stereo not given)
inactive: max response [1] 0.827% | max response [2] 2.83% | max response [3] -1.11% | max response [4] -6.02%

O=C(OC[C@@]1(O)CO[C@@H](O[C@H]2[C@H](Oc3ccc(O)cc3)O[C@H](CO)[C@@H](O)[C@@H]2O)[C@@H]1O)c1ccc(O)cc1
inactive: max response [1] -7.32% | max response [2] -0.439% | max response [3] -1.14% | max response [4] -2.03%

CC1CCC2C(C)(C)[C@@H](O)CC[C@]2(C)C12Cc1c(O)cc3c(c1O2)CN(C(CCC(=O)O)C(=O)O)C3=O (stereo not given in full)
inactive: max response [1] -4.16% | max response [2] 3.85% | outcome [3] | max response [4] -1.29%

CC(C)(C)CCN1C[C@@H]2C(CNC(=O)c3cc(Cl)cc(Cl)c3)[C@@H]2C1 (stereo not given in full)
inactive: max response [1] -15.4% | max response [2] -17.8% | max response [3] -5.02% | max response [4] -2.97%

COc1ccc(F)cc1-c1cc(NC(=O)[C@@H]2CCCNC2)ncc1Cl
active: Potency [1] 0.259 µM | Potency [2] 1.16 µM | Potency [3] 0.231 µM | Potency [4] 1.03 µM

C[C@H]1CC(=O)Nc2cccc(-c3cnn(C(C)(C)C)c3)c2N1
inactive: max response [1] 2.23% | max response [2] 4.21% | max response [3] -8.91% | max response [4] -7.27%

CC(C)C(C#N)O[C@@H]1O[C@H](CO[C@@H]2O[C@@H](C)[C@H](O)[C@@H](O)[C@H]2O)[C@@H](O)[C@H](O)[C@H]1O (stereo not given in full)
inactive: max response [1] 0.693% | max response [2] -12% | max response [3] -1.19% | max response [4] -15%

CC(C)CC1NC(=O)C2CC3(O)c4ccccc4NC3N2C1=O (stereo not given)
inactive: max response [1] 2.06% | max response [2] -17.2% | max response [3] 7.2% | max response [4] -1.31%
